# Laboratory results taken from ChEMBL document CHEMBL3988442, “University of Dundee, Small-Polar-MMV Screening Library” (2021).
# Out of some 66,000 compounds screened, about 960 (1.5%) showed an effect of 50% or more. What follows is part of a selection rich in strong results, with near analogues and random picks from the rest.
# Test system: Trypanosoma brucei
# Assay: Trypanosoma brucei 72 hour study
# Type: functional, organism-based
# Design: scale not given: in the data most compounds retested in dose-response had high values
smiles,measurement,setting,value
COCCNC(=O)[C@H]1C[C@@H]2CCN(c3nncs3)C[C@H]2O1.O=C(O)C(F)(F)F,Percent Effect,"30 µM, 30.03 µM",50.75%
Cc1ccc(C(=O)N2CCOCC2C(N)=O)c(F)c1 (stereo unspecified),Percent Effect,"30 µM, 30.03 µM",-8.01%
Cn1cccc1C(=O)N1C[C@H]2CN(Cc3cccc(F)c3)C[C@H]2C1.O=C(O)C(F)(F)F,Percent Effect,"30.3 µM, […]",-14.05%
COc1cc(CCC(=O)N2CCC(c3cc4nccnc4[nH]3)CC2)on1,Percent Effect,"30.3 µM, […]",60.69%
c1coc(-c2nc3c(c(NCc4n[nH]c5c4CCC5)n2)CCNCC3)c1,Percent Effect,"30 µM, 30.03 µM",-54.29%
O=C(Nc1cnccn1)[C@@H]1CCO[C@@H]2CCN(Cc3ccsc3)C[C@@H]21.O=C(O)C(F)(F)F,Percent Effect,"30.3 µM, […]",-603.1%
O=C(NC1CC1)C1=CC2(CCN(CCO)CC2)c2ccccc21.O=C(O)C(F)(F)F,Percent Effect,"30.3 µM, […]",-19.93%
Cc1nc(C)n(CC2CN(CC(=O)Nc3ccncc3)CCO2)n1 (stereo unspecified),Percent Effect,"30 µM, 30.03 µM",-4.979%
Cc1ccc(C(=O)N2Cc3c(CN4CCCCC4)nn(C)c3C2)o1.O=C(O)C(F)(F)F,Percent Effect,"30 µM, 30.03 µM",0.5997%
Cl.OC1CCN(c2cncc(CCC3CCCN3)n2)CC1 (stereo unspecified),Percent Effect,"30.3 µM, […]",-6.285%
Cc1cccc(Cc2nc3c([nH]2)CCCNC3=O)c1,Percent Effect,"30 µM, 30.03 µM",-3.182%
CCC1CN(C)c2ccccc2CN1CCn1cncn1 (stereo unspecified),Percent Effect,"30 µM, 30.03 µM",56.46%
CCN1CCN(c2ccccc2NC(=O)NCc2ccon2)CC1,Percent Effect,"30.3 µM, […]",-63.99%
Cc1ccsc1CN1CCC(n2cc(C(O)c3ccccc3)nn2)CC1 (stereo unspecified),Percent Effect,"30.3 µM, […]",-15.95%
Cc1ccc(CN2CCC3(CC2)CC(CC(=O)NC(C)C)CO3)s1.O=C(O)C(F)(F)F (stereo unspecified),Percent Effect,"30.3 µM, […]",-52.98%
O=C(C1CCOCC1)N1C[C@H]2C[C@H](OCc3ccccc3)C[C@H]2C1,Percent Effect,"30.3 µM, […]",32.35%
CN(C)CCOCC1CN(Cc2ccsc2)Cc2nnn(C)c21.O=C(O)C(F)(F)F.O=C(O)C(F)(F)F (stereo unspecified),Percent Effect,"30.3 µM, […]",-20.25%
Cc1nc(C)n(C2CCCN(C(=O)c3ccc(O)nc3)C2)n1 (stereo unspecified),Percent Effect,10 µM,-79.94%
Cc1nccn1C1CCCN(C(=O)c2ccc(N(C)C)nn2)C1 (stereo unspecified),Percent Effect,"30.3 µM, […]",-14.31%
Cc1cc(C)n(C2CCCN(C(=O)c3ccc(NC4CC4)nc3)C2)n1 (stereo unspecified),Percent Effect,"30 µM, 30.03 µM",3.181%
Cc1nccn1C1CCCN(C(=O)c2ccc(N(C)C)nc2)C1 (stereo unspecified),Percent Effect,"30 µM, 30.03 µM",59.27%
Cc1nc(C)n(C2CCCN(C(=O)c3ccc(NC4CC4)nc3)C2)n1 (stereo unspecified),Percent Effect,"30 µM, 30.03 µM",56.19%
CN(C)c1ccc(C(=O)N2CCCC(n3cccn3)C2)cn1 (stereo unspecified),Percent Effect,"30.3 µM, […]",-20.71%
CN(C)CCCN(C)C1CCN(c2cccc(-c3cscn3)c2)CC1,Percent Effect,"30.3 µM, […]",17.15%
c1ccc(-c2cccc(N3CCC(NCCc4cscn4)CC3)c2)cc1,Percent Effect,"30.3 µM, […]",99.95%
c1cc(-c2cscn2)cc(N2CCC(NCCc3cccs3)CC2)c1,Percent Effect,"30.3 µM, […]",64.97%
CC(C)CC(C)NC1CCN(c2cccc(-c3cscn3)c2)CC1 (stereo unspecified),Percent Effect,"30 µM, 30.03 µM",-3.57%
CN(Cc1nccs1)C1CCN(c2cccc(-c3cscn3)c2)CC1,Percent Effect,"30.3 µM, […]",-33.72%
O=C1CCCN1c1cccc(N2CCC(NCCc3cscn3)CC2)c1,Percent Effect,"30.3 µM, […]",6.374%
CC1(c2ccc(Br)cc2)CC(=O)N(CC(N)=O)C1=O (stereo unspecified),Percent Effect,"30.3 µM, […]",-17.28%
Cn1cc(C(=O)CC2CCCN2C(=O)c2cccc3ncccc23)cn1 (stereo unspecified),Percent Effect,"30.3 µM, […]",-17.51%
Cc1ccc(C(=O)NCCC2CN(C3CCCC3)CCO2)c(C)c1 (stereo unspecified),Percent Effect,"30 µM, 30.03 µM",0.3212%
O=C(c1cc2c(Cl)cccc2[nH]1)N1CCN(CCc2ccccn2)CC1,Percent Effect,"30 µM, 30.03 µM",6.57%
CCOC(=O)c1ccc(S(=O)(=O)NCc2cccnc2N(C)C)cc1,Percent Effect,10 µM,-42.9%
Cc1ccc(CCC(=O)N(C)CCN2CCOCC2)c(C)c1,Percent Effect,"30 µM, 30.03 µM",15.97%
Fc1ccc(CN2CCCC(c3cc4ncccc4[nH]3)C2)cc1 (stereo unspecified),Percent Effect,"30.3 µM, […]",55.67%
CCOc1nnc(CN2CCCC(c3nc4ccccc4[nH]3)C2)s1 (stereo unspecified),Percent Effect,"30 µM, 30.03 µM",-9.691%
CCOc1ccc(CN2CCN(C(=O)c3cc(C4CC4)[nH]n3)CC2)cc1,Percent Effect,"30.3 µM, […]",-13.15%
same,Percent Effect,"10 mM, 10 mM as filed; unlikely as a test dose",-41.12%
CCOc1ccc(CN2CCCC(c3cc4ncccc4[nH]3)C2)cc1 (stereo unspecified),Percent Effect,"30.3 µM, […]",100.2%
CC(=O)Nc1ccc(CN2CCCC(c3cc4ncccc4[nH]3)C2)cc1 (stereo unspecified),Percent Effect,"30.3 µM, […]",8.67%
Cl.Cn1nc(C2CCCN(Cc3ccc(F)cc3)C2)c2nccnc21 (stereo unspecified),Percent Effect,"30.3 µM, […]",4.536%
O=S(=O)(C1CC1)N1Cc2nccn2CC(Cn2cncn2)C1 (stereo unspecified),Percent Effect,"30.3 µM, […]",-41.46%
CC1c2ncc(CN3CCN(C)CC3)n2CCN1Cc1ccc(F)cc1.O=C(O)C(F)(F)F.O=C(O)C(F)(F)F.O=C(O)C(F)(F)F (stereo unspecified),Percent Effect,"30.3 µM, […]",-44.2%
CN(Cc1ccco1)[C@@H]1CN(C(=O)c2cnccn2)C[C@@H]2CCCO[C@@H]21.O=C(O)C(F)(F)F,Percent Effect,"30 µM, 30.03 µM",-17.24%
COc1cc(N2CCC3(CCN(Cc4csc(C)n4)C3=O)C2)ncn1.O=C(O)C(F)(F)F (stereo unspecified),Percent Effect,"30.3 µM, […]",-84.03%
COCC1COCCC12CCN(S(=O)(=O)c1cccnc1)CC2.O=C(O)C(F)(F)F (stereo unspecified),Percent Effect,"30.3 µM, […]",-13.71%
O=C(COc1ccc2c(c1)CCC2)NS(=O)(=O)c1cccnc1,Percent Effect,10 µM,-70.49%
Cc1ccc(N2CC[C@@H]3[C@@H]2CCN3C(=O)Cc2ccccc2)nn1.O=C(O)C(F)(F)F,Percent Effect,"30.3 µM, […]",-46.46%
O=C(c1cccc(Cn2ccnc2)c1)N1CCCC(n2cccn2)C1 (stereo unspecified),Percent Effect,"30.3 µM, […]",2.699%
CN1CCOC(CNCc2cccc(OCc3ccccn3)c2)C1 (stereo unspecified),Percent Effect,"30 µM, 30.03 µM",-14.98%
CCN1CCOC(CNCc2ccc(OCc3ccccn3)cc2)C1 (stereo unspecified),Percent Effect,10 µM,-32.81%
Cc1nc(COc2ccc(CNCC3CN(C)CCO3)cc2)cs1 (stereo unspecified),Percent Effect,"30.3 µM, […]",-2.349%
Cc1nc(CNCC2CN(C)CCO2)cs1 (stereo unspecified),Percent Effect,"30.3 µM, […]",3.844%
Cc1ccc(OCc2nc(CNCC3CN(C)CCO3)cs2)cc1 (stereo unspecified),Percent Effect,10 µM,77.03%
CN1CCOC(CNCc2ccc(OCc3ccccn3)cc2)C1 (stereo unspecified),Percent Effect,"30.3 µM, […]",56.06%
same,Percent Effect,"10 mM, 10 mM as filed; unlikely as a test dose",-23.3%
Cc1ccc(S(=O)(=O)NCC(C)(C)N)c(F)c1.Cl,Percent Effect,"30 µM, 30.03 µM",-16.31%
Cc1cc(Oc2ccccc2F)nc(C2CCCCN2)n1.Cl.Cl (stereo unspecified),Percent Effect,"30.3 µM, […]",-25.86%
Cc1nn(C)c(N(C)C)c1CNC1CCc2c(Cl)cccc21.Cl (stereo unspecified),Percent Effect,"30.3 µM, […]",17.67%
CN(Cc1cn2c(n1)CN(C(=O)CC1CC1)CC2)Cc1ccco1.O=C(O)C(F)(F)F,Percent Effect,"30 µM, 30.03 µM",13.03%
CC(C)CN1CCCC1c1ccc(C(=O)Nc2ccc3[nH]nnc3c2)s1 (stereo unspecified),Percent Effect,"30.3 µM, […]",85.03%
CC(C)CN1CCCC1c1ccc(C(=O)Nc2cccnc2)s1 (stereo unspecified),Percent Effect,"30.3 µM, […]",100.5%
Cc1cnc(NC(=O)c2ccc(C3CCCN3CC(C)C)s2)s1 (stereo unspecified),Percent Effect,"30.3 µM, […]",0.4974%
CC(C)CN1CCCC1c1ccc(C(=O)Nc2cn(C)nn2)s1 (stereo unspecified),Percent Effect,"30.3 µM, […]",0.1891%
CC(C)CN1CCCC1c1ccc(C(=O)Nc2cc[nH]n2)s1 (stereo unspecified),Percent Effect,"30.3 µM, […]",23.5%
CCc1nnc(NC(=O)c2ccc(C3CCCN3CC(C)C)s2)s1 (stereo unspecified),Percent Effect,"30.3 µM, […]",-0.9926%
COCCN(C)C[C@@H]1CN(C(=O)c2ccc3c(c2)OCO3)C[C@@H]1CO,Percent Effect,"30 µM, 30.03 µM",-13.62%
CC(C)Cc1nc(OCC(N)=O)c(C#N)c2c1CCCC2,Percent Effect,"30 µM, 30.03 µM",-29.84%
CCS(=O)(=O)N1CCN(Cc2ccncc2)c2nc(C)ccc2C1.O=C(O)C(F)(F)F.O=C(O)C(F)(F)F,Percent Effect,"30 µM, 30.03 µM",13.64%
COc1cccc2c1OCC(C(=O)NCc1nc3c(s1)CCCC3)C2 (stereo unspecified),Percent Effect,"30 µM, 30.03 µM",60.51%
COc1ccc2c(c1)OCC(C(=O)NCc1nc3c(s1)CCCC3)C2 (stereo unspecified),Percent Effect,"30 µM, 30.03 µM",-46.37%
COc1cccc2c1OCC(C(=O)NCCc1nc3c(s1)CCC3)C2 (stereo unspecified),Percent Effect,"30 µM, 30.03 µM",-23.46%
Cc1ccc2c(c1)C(NC(=O)N(C)C)CC21CCN(C(C)C)CC1.O=C(O)C(F)(F)F (stereo unspecified),Percent Effect,"30.3 µM, […]",-8.347%
COCCN1CCC2(CC1)CC(NC(=O)C(C)C)c1ccccc1O2.O=C(O)C(F)(F)F (stereo unspecified),Percent Effect,"30.3 µM, […]",3.771%
CC(NCc1ccc(OCC(N)=O)cc1)c1ccc2c(c1)CCCC2 (stereo unspecified),Percent Effect,"30.3 µM, […]",58.39%
CC(NCc1ccc(OCC(N)=O)cc1)c1ccc(Cl)c(Cl)c1.Cl (stereo unspecified),Percent Effect,"30.3 µM, […]",16.7%
CC(NCc1ccc(OCC(N)=O)cc1)c1ccc(Cl)cc1.Cl (stereo unspecified),Percent Effect,"30.3 µM, […]",-11.6%
O=C(O)C(F)(F)F.O=C(O)C(F)(F)F.O=C(O)C(F)(F)F.c1ccc(CN2CCc3nnc(COc4ccccn4)n3CC2)nc1,Percent Effect,"30 µM, 30.03 µM",1.272%
Cc1ccc(CN2CCn3c(C(=O)N(C)C)cnc3C2)s1.O=C(O)C(F)(F)F,Percent Effect,"30 µM, 30.03 µM",-2.366%
CCCn1c(C)c(CC(=O)NC(C)CO)c2c1CC(C)(C)CC2=O (stereo unspecified),Percent Effect,"30 µM, 30.03 µM",-12.97%
CCCn1c(C)c(CC(=O)N[C@H](C)C(=O)OC)c2c1CC(C)(C)CC2=O,Percent Effect,"30 µM, 30.03 µM",85.29%
CCCn1c(C)c(CC(=O)NC)c2c1CC(C)(C)CC2=O,Percent Effect,"30 µM, 30.03 µM",24.04%
Cc1cc(N2CCOCC(Cc3ccc4[nH]ccc4c3)C2)ncn1 (stereo unspecified),Percent Effect,"30.3 µM, […]",12.74%
c1cc(N2CCOCC(Cc3ccc4[nH]ccc4c3)C2)ncn1 (stereo unspecified),Percent Effect,"30.3 µM, […]",-4.218%
Nc1cc(N2CCOCC(Cc3ccc4[nH]ccc4c3)C2)ncn1 (stereo unspecified),Percent Effect,"30.3 µM, […]",67.68%
O=C(CC1CC2(CCN(CC3CC3)CC2)Oc2ccccc21)NC1CC1.O=C(O)C(F)(F)F (stereo unspecified),Percent Effect,"30.3 µM, […]",11.6%
CCC[C@H]1CN(S(=O)(=O)N(C)Cc2ccccc2)C[C@@H]1N,Percent Effect,"30 µM, 30.03 µM",8.364%
CCOCc1ccccc1NC(=O)NC1CCN(C2CCCC2)C1 (stereo unspecified),Percent Effect,"30.3 µM, […]",99.06%
CCOCc1ccccc1NC(=O)NC1CCN(CC(F)(F)F)C1 (stereo unspecified),Percent Effect,"30.3 µM, […]",8.993%
CCOCc1ccccc1NC(=O)NC1CCN(c2ccccc2)C1 (stereo unspecified),Percent Effect,"30.3 µM, […]",12.17%
CN1CCCC(c2ccnc(C(=O)NCC3CC3)c2)C1 (stereo unspecified),Percent Effect,"30.3 µM, […]",-15.86%
Cn1cc(CN2CCCC3(CCCCN3S(C)(=O)=O)C2)cn1.O=C(O)C(F)(F)F (stereo unspecified),Percent Effect,"30 µM, 30.03 µM",-25.71%
COCC(=O)N1Cc2c(-c3cccc(C)c3)nc(N)nc2C1C (stereo unspecified),Percent Effect,"30.3 µM, […]",-11.02%
Cc1cccc(-c2nc(N)nc3c2CN(C(=O)c2ccncn2)C3C)c1 (stereo unspecified),Percent Effect,"30.3 µM, […]",-0.8654%
Cc1cccc(-c2nc(N)nc3c2CN(C(=O)c2cc(C)n[nH]2)C3C)c1 (stereo unspecified),Percent Effect,"30.3 µM, […]",90.24%
